Laboratory results taken from PubChem BioAssay (Tox21).
Unmarked numbers belong to inactive results. Inconclusive results are not listed. Entries that show only a call come without a potency. Active and inactive are the calls of the source. Unless noted, the call rests on the fitted dose curve; in most records, active means well fitted curve in the direction sought with a large enough effect in the repeat runs; inconclusive means weak or mixed curves; inactive means no such curve, though single readings can be large; an effect the other way counts as inactive or inconclusive.

Legend:
[1] = biological target: Luciferin 4-monooxygenase (Photinus pyralis) (UniProt P08659); experiment: qHTS assay to identify small molecule inhibitors of firefly luciferase (AID 1224835); further: nearly all actives have a fitted effect of over 25% in size
Method in brief: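 Quantitative HTS format; KM concentrations of both substrates. Purified P. pyralis FLuc activity quantified from luminescence images.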

[2] = qHTS assay to identify small molecule agonists of the constitutive androstane receptor (CAR) signaling pathway - cell viability counter screen (AID 1224836); further: nearly all actives have a fitted effect of over 45% in size
Method in brief: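 Multiplexed viability check: HepG2-CYP2B6-hCAR cells, 15-point compound dosing, 0.75 uM PK11195 final, 23 h at 37 C, CellTiter-Fluor fluorescence.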

[3] = qHTS assay to identify small molecule antagonists of the constitutive androstane receptor (CAR) signaling pathway - cell viability counter screen (AID 1224837); further: nearly all actives have a fitted effect of over 45% in size
Method in brief: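 HepG2-CYP2B6-hCAR cells, 2500/well, 4 hr pre-incubation; compound titration, 15 conc.; CITCO 50 nM final; 23 hr, 37 C/5% CO2; CellTiter-Fluor, fluorescence intensity.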

[4] = biological target: Nuclear receptor subfamily 1 group I member 3 (Homo sapiens) (UniProt Q14994); experiment: qHTS assay to identify small molecule antagonists of the constitutive androstane receptor (CAR) signaling pathway (AID 1224838);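 further: HepG2 cells stably expressing hCAR with CYP2B6 luciferase reporter stimulated by CITCO; nearly all actives have a fitted effect of over 40% in size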
Method in brief: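 HepG2-CYP2B6-hCAR cells; 4 h pre-incubation; cpd (15 conc) + CITCO 50 nM final; 24 h, 37 C/5% CO2; ONE-Glo, luminescence.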

[5] = biological target: Nuclear receptor subfamily 1 group I member 3 (Homo sapiens) (UniProt Q14994); experiment: qHTS assay to identify small molecule agonists of the constitutive androstane receptor (CAR) signaling pathway (AID 1224839);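 further: HepG2 cells stably carrying human CAR and a CYP2B6 luciferase reporter; nearly all actives have a fitted effect of over 15% in size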
Method in brief: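 Using human hepatoma HepG2 cells engineered with hCAR and a CYP2B6-2.2kb reporter, 15-concentration compound series were incubated 24 h alongside PK11195 at 0.75 uM final, with luminescence quantified afterwards.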

[6] = biological target: Thyrotropin receptor (Homo sapiens) (UniProt P16473); experiment: qHTS assay to identify small molecule agonists of the thyroid stimulating hormone receptor (TSHR) signaling pathway (AID 1224843; calls by dose curve; further: nearly all actives have a fitted effect of over 45% in size)
Method in brief: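 Cell line HEK293 with TSHR; density 800/well. Exposure 30 min RT. Readout HTRF cAMP (cAMP-d2/anti-cAMP-cryptate), 1 h RT before reading.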

[7] = qHTS assay to identify small molecule agonists of the hypoxia (HIF-1) signaling pathway - cell viability counter screen (AID 1224844; calls by dose curve; further: nearly all actives have a fitted effect of over 50% in size)
Method in brief: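 ME-180 HRE-bla cells, 2,000/well, 0.5% dialyzed FBS; 5 hr settle, 17 hr compound at 37C/5% CO2; CCF4-AM reporter read first, then CellTiter-Glo luminescence after 30 min RT.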

[8] = qHTS assay to identify small molecule agonists of the hypoxia (HIF-1) signaling pathway (AID 1224846; active means well fitted activation curve with a large enough effect in the signal ratio in the repeat runs, not every such curve was filed as active; the % refers to the signal ratio)
Method in brief: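 Cell line: CellSensor HRE-bla ME-180; 2,000 cells/well; 0.5% dialyzed FBS; 5 h preincubation; DMSO compound pin transfer; 17 h, 37C, 5% CO2; CCF4-AM added; bla FRET signal scored for activation.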

[9] = qHTS RealTime-Glo MT Cell Viability Assay in HepG2 cells - 24 hour (AID 1224867); further: nearly all actives have a fitted effect of over 50% in size
Method in brief: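 Cell number in HepG2 cultures estimated from NanoLuc luminescence generated by metabolic reduction of a prosubstrate by living cells. The homogeneous, nonlytic format allowed repeated reads at 0, 8, 16, 24, 32 and 40 h of compound exposure.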

[10] = A CellTox Green Cytotoxicity Assay to monitor cytotoxicity in HEK293 cells - 0 hour (AID 1224869); further: nearly all actives have a fitted effect of over 50% in size
Method in brief: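 Nonlytic real-time cytotoxicity: HEK293 + CellTox Green reagent plated, 5 h preincubation, pintool compound addition (23 nL in DMSO), 37 C for 40 h, fluorescence measured at successive time points.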

[11] = qHTS RealTime-Glo MT Cell Viability Assay in HepG2 cells - 40 hour (AID 1224870); further: nearly all actives have a fitted effect of over 50% in size
Method in brief: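 HepG2 cells mixed with RealTime-Glo MT reagents (NanoLuc plus cell-permeant prosubstrate) were seeded at 600 cells/well, incubated 5 h at 37 C/5% CO2, then pinned with compounds in DMSO; nonlytic luminescence tracked viability during 40 h treatment.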

[12] = qHTS assay to identify small molecule antagonists of the estrogen related receptor (ERR) signaling pathway from Tox21 library - cell viability counter screen (AID 1224834); further: nearly all actives have a fitted effect of over 30% in size
Method in brief: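 Fluorescence from CellTiter-Fluor gives the viability read-out, taken 30 min after reagent addition. Before that, ERR cells seeded 6 h earlier were incubated with compounds for 17.5 h at 37 C.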

[13] = qHTS assay to identify small molecule antagonists of the estrogen related receptor signaling pathway with the pleiotropic PPARgamma coactivator (PGC) from Tox21 10K library - cell viability counter screen (AID 1224840; active means well fitted cell-killing curve with a large enough effect in the repeat runs, not every such curve was filed as active; further: nearly all actives have a fitted effect of over 40% in size)
Method in brief: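 PGC/ERR cells, 2,000/well; 6 h pre-incubation 37 C/5% CO2; cpd in DMSO via pin tool; 17.5 h 37 C; CellTiter-Fluor, 30 min; fluorescence.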

[14] = qHTS assay to identify small molecule agonists of H2AX - cell viability counter screen (AID 1224847; calls by dose curve; further: top concentration of the series differs between compounds; nearly all actives have a fitted effect of over 30% in size)
Method in brief: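 After overnight plating of 1000 CHO-K1 cells per well, a 15-concentration compound series was applied for 3 hr at 37C. Luminescence from CellTiter-Glo, read following 30 min at room temperature, reflected cell viability.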

[15] = qHTS RealTime-Glo MT Cell Viability Assay in HEK293 cells - 32 hour (AID 1224868); further: nearly all actives have a fitted effect of over 50% in size; further: potency means the concentration at half of the fitted maximal effect
Method in brief: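 Homogeneous bioluminescent viability format in HEK293 cells (600 cells/well). Following 5 h at 37 C/5% CO2, 23 nL compound was pintooled; the signal was measured repeatedly during 40 h incubation.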

[16] = qHTS assay to identify small molecule agonists of H2AX (AID 1224845; active means well fitted activation curve with a large enough effect in the signal ratio in the repeat runs, not every such curve was filed as active; the % refers to the signal ratio)
Method in brief: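 Wild-type CHO-K1 cells plated overnight, then exposed 3 hr at 37C to compounds at 15 concentrations (0.76% DMSO). Lysed, then HTRF anti-pH2AX(S139)-cryptate/anti-H2AX-d2 detection after 24 hr at room temperature; emissions 665 and 620 nm.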

[17] = qHTS assay to identify small molecule antagonists of the estrogen related receptor signaling pathway with the pleiotropic PPARgamma coactivator (PGC) from Tox21 10K library (AID 1224841; call rule not given here)
Method in brief: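 PGC/ERR cell line, 2,000 cells/well; 6 h pre-incubation 37 C/5% CO2; compounds (DMSO) pinned in; 18 h, 37 C; One-Glo, 30 min RT; luminescence.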

[18] = qHTS assay to identify small molecule agonists of the estrogen related receptor signaling pathway with the pleiotropic PPARgamma coactivator (PGC) from Tox21 10K library (AID 1224842); further: nearly all actives have a fitted effect of over 15% in size
Method in brief: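 PGC/ERR reporter cells (NTP line) were seeded 2,000 per well, rested 6 h at 37 C/5% CO2, then pin-dosed with compounds in DMSO for 18 h at 37 C; luciferase read by One-Glo luminescence after 30 min at room temperature.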

[19] = qHTS assay to identify small molecule antagonists of the estrogen related receptor (ERR) signaling pathway from Tox21 library (AID 1224848); further: nearly all actives have a fitted effect of over 50% in size
Method in brief: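 Screening used an ERR reporter line supplied by NTP, exposed for 18 h at 37 C to library compounds delivered in DMSO. Signal was luciferase luminescence developed with ONE-Glo at room temperature for 30 min.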

[20] = qHTS assay to identify small molecule agonists of the estrogen related receptor (ERR) signaling pathway from Tox21 library (AID 1224849; calls by dose curve; further: nearly all actives have a fitted effect of over 15% in size); settings: ERR reporter cell line, ONE-Glo luciferase, 18 h; at 92.4 µM (top of the series) unless noted
Method in brief: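 ERR cells, 6 h pre-incubation 37 C/5% CO2; cpd in DMSO pinned; 18 h 37 C; ONE-Glo added, 30 min RT; luminescence read. Agonist mode, qHTS.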

Sequence of Nuclear receptor subfamily 1 group I member 3 (Homo sapiens) (Q14994 whole entry, looked up): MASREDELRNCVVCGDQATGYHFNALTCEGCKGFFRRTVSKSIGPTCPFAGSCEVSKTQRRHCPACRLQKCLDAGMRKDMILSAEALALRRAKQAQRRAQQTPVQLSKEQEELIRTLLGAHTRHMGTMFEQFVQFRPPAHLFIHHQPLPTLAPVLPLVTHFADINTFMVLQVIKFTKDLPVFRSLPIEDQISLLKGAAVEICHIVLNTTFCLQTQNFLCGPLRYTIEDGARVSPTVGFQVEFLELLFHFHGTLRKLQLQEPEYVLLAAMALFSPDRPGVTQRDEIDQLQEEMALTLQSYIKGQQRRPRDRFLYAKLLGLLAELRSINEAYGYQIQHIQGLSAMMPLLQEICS
Sequence of Luciferin 4-monooxygenase (Photinus pyralis) (P08659 whole entry, looked up): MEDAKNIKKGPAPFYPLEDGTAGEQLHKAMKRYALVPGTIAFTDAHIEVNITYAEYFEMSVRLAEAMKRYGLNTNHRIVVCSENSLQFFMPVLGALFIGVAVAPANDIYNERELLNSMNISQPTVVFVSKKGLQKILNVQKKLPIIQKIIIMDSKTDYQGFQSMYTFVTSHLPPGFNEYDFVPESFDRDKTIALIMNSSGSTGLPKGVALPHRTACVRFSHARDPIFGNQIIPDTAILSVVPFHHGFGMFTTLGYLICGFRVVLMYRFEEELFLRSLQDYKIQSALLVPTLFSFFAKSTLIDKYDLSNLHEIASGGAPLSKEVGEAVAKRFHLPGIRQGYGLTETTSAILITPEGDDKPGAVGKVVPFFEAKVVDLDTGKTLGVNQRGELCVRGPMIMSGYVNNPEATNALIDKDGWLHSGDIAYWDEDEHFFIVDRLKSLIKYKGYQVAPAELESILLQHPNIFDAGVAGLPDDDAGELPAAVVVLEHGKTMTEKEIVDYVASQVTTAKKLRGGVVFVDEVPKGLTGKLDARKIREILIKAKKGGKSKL
Sequence of Thyrotropin receptor (Homo sapiens) (P16473 whole entry, looked up): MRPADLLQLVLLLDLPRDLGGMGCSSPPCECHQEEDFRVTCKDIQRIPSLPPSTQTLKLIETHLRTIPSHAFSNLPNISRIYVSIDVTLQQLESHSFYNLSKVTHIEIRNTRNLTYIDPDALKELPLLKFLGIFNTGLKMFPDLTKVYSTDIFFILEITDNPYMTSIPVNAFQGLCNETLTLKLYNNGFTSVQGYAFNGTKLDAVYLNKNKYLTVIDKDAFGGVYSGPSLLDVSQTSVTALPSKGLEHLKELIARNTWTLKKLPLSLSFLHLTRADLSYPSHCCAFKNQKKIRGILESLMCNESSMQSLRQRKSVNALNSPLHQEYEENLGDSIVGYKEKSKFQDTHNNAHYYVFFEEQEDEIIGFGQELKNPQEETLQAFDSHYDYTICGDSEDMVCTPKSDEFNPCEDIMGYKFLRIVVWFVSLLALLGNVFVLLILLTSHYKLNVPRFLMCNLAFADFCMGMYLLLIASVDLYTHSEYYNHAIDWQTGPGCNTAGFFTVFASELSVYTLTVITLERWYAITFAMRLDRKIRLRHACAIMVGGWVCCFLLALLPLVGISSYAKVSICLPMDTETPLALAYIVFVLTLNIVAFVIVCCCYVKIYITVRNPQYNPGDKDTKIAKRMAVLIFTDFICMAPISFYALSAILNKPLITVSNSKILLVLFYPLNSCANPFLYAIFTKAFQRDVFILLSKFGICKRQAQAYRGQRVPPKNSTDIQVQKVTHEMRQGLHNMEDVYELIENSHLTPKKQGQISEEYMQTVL

Row | SMILES | Potency [1] | Potency [2] | Potency [3] | Potency [4] | Potency [5] | Potency [6] | Potency [7] | outcome [8] | Potency [9] | outcome [10] | Potency [11] | Potency [12] | Potency [13] | Potency [14] | Potency [15] | outcome [16] | Potency [17] | Potency [18] | Potency [19] | activity change, positive = activation [20] [%]
1 | CC[C@H](O)C(C[C@H](C)N(C)C)(c1ccccc1)c1ccccc1 | inactive | inactive | inactive | inactive | inactive | inactive | inactive | inactive | inactive | inactive | inactive | – | – | – | – | – | – | – | – | –
2 | CCOP(=S)(OCC)SCCl | inactive | inactive | inactive | – | – | inactive | inactive | inactive | inactive | inactive | inactive | inactive | inactive | inactive | inactive | – | – | – | – | –
3 | CN(C)CCc1c[nH]c2cccc(OP(=O)(O)O)c12 | inactive | inactive | inactive | – | – | – | inactive | – | inactive | inactive | inactive | inactive | inactive | inactive | inactive | inactive | – | – | – | –
4 | CCc1ccc(C2CCNCC2)cc1 | inactive | inactive | inactive | – | – | – | inactive | inactive | inactive | inactive | inactive | inactive | inactive | inactive | inactive | inactive | – | – | – | –
5 | CC(Cc1ccccc1)NCCn1cnc2c1c(=O)n(C)c(=O)n2C (stereo not drawn) | inactive | inactive | inactive | – | – | inactive | inactive | inactive | inactive | inactive | inactive | – | inactive | inactive | 21.6 µM (active) | inactive | inactive | inactive | inactive | -15.8
6 | O=C(NC(O)C(Cl)(Cl)Cl)NC(O)C(Cl)(Cl)Cl (stereo not drawn) | inactive | inactive | inactive | – | – | – | inactive | inactive | inactive | inactive | inactive | inactive | inactive | inactive | inactive | inactive | – | – | – | –
7 | CCCC(C)C1(CC)C(=O)N=C(S)NC1=O (stereo not drawn) | – | inactive | inactive | – | inactive | – | inactive | inactive | inactive | inactive | inactive | inactive | – | inactive | inactive | inactive | – | – | – | –
8 | CN1COCN(Cc2cnc(Cl)s2)/C1=N\[N+](=O)[O-] | inactive | inactive | inactive | – | – | inactive | inactive | inactive | inactive | inactive | inactive | inactive | – | inactive | inactive | inactive | – | – | – | –
9 | C=CC1(C)OC(=O)N(c2cc(Cl)cc(Cl)c2)C1=O (stereo not drawn) | inactive | inactive | inactive | – | – | – | inactive | inactive | inactive | inactive | inactive | inactive | – | inactive | inactive | inactive | – | – | – | –
10 | NCC1(CC(=O)O)CCCCC1 | – | inactive | inactive | – | – | inactive | inactive | – | inactive | inactive | inactive | inactive | – | inactive | inactive | inactive | – | – | – | –
11 | S=C=S | – | inactive | inactive | inactive | inactive | inactive | inactive | inactive | inactive | inactive | inactive | inactive | inactive | inactive | inactive | inactive | inactive | inactive | inactive | 2.11
12 | N#CC(Br)(Br)C(N)=O | inactive | inactive | inactive | – | – | – | inactive | inactive | inactive | inactive | inactive | inactive | inactive | inactive | inactive | – | – | – | – | –
13 | CCC1(c2ccccc2)CCC(=O)NC1=O (stereo not drawn) | inactive | inactive | inactive | – | – | inactive | inactive | inactive | inactive | inactive | inactive | inactive | inactive | inactive | inactive | – | – | – | – | –
14 | Clc1ccc(C(Cl)(Cl)Cl)cn1 | inactive | inactive | inactive | – | – | inactive | – | inactive | inactive | inactive | inactive | inactive | – | inactive | inactive | inactive | – | – | – | –
